What is called Inhibition is the percentage by which the read-out fell short of the control. The low end stands for a response near the control, the high end for a response far below the control.

Experimental findings from ChEMBL document CHEMBL1157539, “Thousands of chemical starting points for antimalarial lead identification” (Nature, 2010) are described below.

The test system of this experiment is HepG2. As to the kind of experiment: GSK_TCMDC: Percent inhibition of human HepG2 cell line. Test compounds present at 10uM. The format is functional.
In the case of `CC(ON1C(N)=NC(N)=NC1(C)C)c1ccccc1` (stereo not given), the Inhibition came out at 65%.
Next, `CCOc1ccccc1C1C(C(=O)C(C)(C)C)N2c3ccc(Br)cc3C=CC2C12C(=O)c1ccccc1C2=O` (stereo not given): 17%; `Cc1ccc(CNC(=O)[C@H](CC(C)C)Nc2cc(C)nc(NCC3CCCCC3)n2)cc1.O=C(O)C(F)(F)F`: 6%; `CC(C)N(Cc1cnc(N)c(C#N)n1)c1ccc(Cl)c(Cl)c1`: 0%.
Then `COc1cccc(C=Cc2nc(=O)c3ccccc3o2)c1OC`, with 0%.
